Read-out in assay [1]: Monokine induced gamma interferon (MIG), CXCL9 (gene 4283)
Nature of the assay: BSK_hDFCGF_MIG: BioMAP Diversity Plus: hDFCGF Assay for Monokine induced gamma interferon (MIG) Biomarker Activity (AID 2283063). The following applies: primary human foreskin fibroblasts; actives raise or lower the signal. Summed up: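 Chemicals were added to primary human foreskin fibroblast cultures, which were sampled 24 h later. MIG levels were then quantified by ELISA and responses fitted in both directions relative to DMSO.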

Read-out in assay [2]: Matrix Metallopeptidase 1 (MMP1), MMP1 (gene 4312)
Description: BSK_hDFCGF_MMP1: BioMAP Diversity Plus: hDFCGF Assay for Matrix Metallopeptidase 1 (MMP1) Biomarker Activity (AID 2283064). The following applies: primary human foreskin fibroblasts; actives raise or lower the signal. Summed up: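 Primary human foreskin fibroblasts in the hDFCGF system were dosed with test chemical, and MMP1 was measured by ELISA 24 h later. Values come from bidirectional curve fitting against the DMSO baseline.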

Read-out in assay [3]: Vascular cell adhesion molecule 1 (VCAM1), VCAM1 (gene 7412)
Description: BSK_hDFCGF_VCAM1: BioMAP Diversity Plus: hDFCGF Assay for Vascular cell adhesion molecule 1 (VCAM1) Biomarker Activity (AID 2283065).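 On AC50: VCAM-1 protein level quantified by ELISA after 24 h chemical exposure.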 The following applies: primary human foreskin fibroblasts; actives raise or lower the signal. A digest of the protocol: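 Human foreskin fibroblast primary cells, chemical exposure 24 h; VCAM-1 by ELISA; bidirectional fit, DMSO = negative control/baseline.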

Read-out in assay [4]: Plasminogen activator inhibitor-1 (PAI1), SERPINE1 (gene 5054)
Description: BSK_hDFCGF_PAI1: BioMAP Diversity Plus: hDFCGF Assay for Plasminogen activator inhibitor-1 (PAI1) Biomarker Activity (AID 2283066). The following applies: primary human foreskin fibroblasts; actives raise or lower the signal. Summed up:
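PAI-1 levels, determined by ELISA, served as the endpoint in human foreskin fibroblast cultures exposed to compound for 24 h, with DMSO as baseline.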

Read-out in assay [5]: Intercellular Adhesion Molecule 1 (ICAM1), ICAM1 (gene 3383)
Description: BSK_KF3CT_ICAM1: BioMAP Diversity Plus: KF3CT Assay for Intercellular Adhesion Molecule 1 (ICAM1) Biomarker Activity (AID 2283067). The following applies: primary human keratinocytes with fibroblasts; actives raise or lower the signal. A digest of the protocol:
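ICAM-1 levels are measured by ELISA 24 h after dosing a primary human co-culture of keratinocytes and foreskin fibroblasts. Activity in either direction is fitted relative to DMSO vehicle.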

Read-out in assay [6]: Interferon-gamma inducible Protein 10 (IP10), CXCL10 (gene 3627)
Nature of the assay: BSK_KF3CT_IP10: BioMAP Diversity Plus: KF3CT Assay for Interferon-gamma inducible Protein 10 (IP10) Biomarker Activity (AID 2283068). The following applies: primary human keratinocytes with fibroblasts; actives raise or lower the signal. A digest of the protocol: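 Human keratinocyte plus foreskin fibroblast primary co-culture exposed to test chemical for 24 h; IP-10 measured by ELISA. Concentration-response fitted bidirectionally against DMSO control as baseline.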

Assay [7] in a line: BSK_KF3CT_SRB: Viability Assessment in the BioMAP Diversity Plus: KF3CT Assay (AID 2283069).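 Further: total protein by sulforhodamine B staining as a cytotoxicity measure; read 24 h after compound addition.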 Particulars: primary human keratinocytes with fibroblasts. A digest of the protocol:
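Human primary keratinocyte plus foreskin fibroblast co-culture exposed to chemicals for 24 h. Total protein measured by 0.1% sulforhodamine B staining after 10% TCA fixation, read at 560 nm; bidirectional fitting versus DMSO baseline.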

Read-out in assay [8]: Interleukin-1 alpha (IL1a), IL1A (gene 3552)
Description: BSK_KF3CT_IL1a: BioMAP Diversity Plus: KF3CT Assay for Interleukin-1 alpha (IL1a) Biomarker Activity (AID 2283070). Particulars: primary human keratinocytes with fibroblasts; actives raise or lower the signal. A digest of the protocol: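 Human keratinocyte plus foreskin fibroblast primary co-culture, sampled 24 h after chemical dosing. IL-1a measured by ELISA; responses fitted bidirectionally against DMSO baseline (negative control), so gain or loss of signal both count.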

Read-out in assay [9]: TIMP metallopeptidase inhibitor 2 (TIMP2), TIMP2 (gene 7077)
Description: BSK_KF3CT_TIMP2: BioMAP Diversity Plus: KF3CT Assay for TIMP metallopeptidase inhibitor 2 (TIMP2) Biomarker Activity (AID 2283071). The following applies: primary human keratinocytes with fibroblasts; actives raise or lower the signal. A digest of the protocol: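 Keratinocyte–fibroblast co-culture, 24 h exposure; TIMP-2 ELISA, DMSO-normalised bidirectional fit. Parallel SRB (0.1%, TCA-fixed, 560 nm) total-protein staining gauges cytotoxicity.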

Read-out in assay [10]: TIMP metallopeptidase inhibitor 1 (TIMP1), TIMP1 (gene 7076)
Nature of the assay: BSK_hDFCGF_TIMP1: BioMAP Diversity Plus: hDFCGF Assay for TIMP metallopeptidase inhibitor 1 (TIMP1) Biomarker Activity (AID 2283062). Particulars: primary human foreskin fibroblasts; actives raise or lower the signal. Summed up:
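Human skin fibroblasts (primary), hDFCGF system; compound exposure 24 h; TIMP-1 by ELISA; bidirectional fit vs DMSO negative control; overt cytotoxicity by SRB in parallel wells.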

The source made the active and inactive calls. How the source made its calls: active means hit-call score of the fitted dose curve at least 0.9, where 1 is the maximum; inactive means score below 0.9.

What is called AC50 is the midpoint of the concentration-response curve, whichever way the signal moves. As to `CCCCCCCCCCCCCCO`, the AC50 was 10.8 µM (active) in [1], 20 µM (active) in assay [3] and 27 µM (active) in [4]. Moreover, the result in assay [2], in [5], in [6], in [7], in assay [8] and in assay [9] was inactive.

For the compound `CCCC(CCC)C(=O)O`, the result in assay [10], in assay [1], in assay [2], in assay [3], in assay [4] and in assay [5] was inactive. Moreover, the outcome in assay [6], in [7], in assay [8] and in assay [9] was inactive.

`O=C1CN(N=Cc2ccc([N+](=O)[O-])o2)C(=O)N1`: the outcome in assay [1], in [2], in assay [3], in assay [4], in assay [5] and in assay [6] was inactive. The result in [7], in assay [8] and in [9] was inactive.

In the case of `COc1cc(C(C)C)c2c(c1)S(=O)(=O)N(COc1cc(=O)n3cccc(OCCN4CCCCC4)c3n1)C2=O`, the result in assay [10], in assay [5], in [7] and in assay [9] was inactive. For the same compound, the AC50 in [1] was 5.41 µM (active); in assay [2] it was 1.3 µM (active); in assay [3], 2.72 µM (active); in [4], 6.38 µM (active); in [6], 7.22 µM (active); in assay [8], 5 µM (active).

Take `O=C(O)c1ccc2c(c1)nc(C(=O)NC1CCN(C3CC3)CC1)n2Cc1cc(-c2ccc(Cl)s2)on1`: the outcome in [1], in assay [2], in [3], in [4], in [5] and in [6] was inactive. In addition, the outcome in assay [7], in assay [8] and in assay [9] was inactive.

For `CC(C)CC(C)O` (stereo unspecified), the outcome in assay [10], in assay [1], in assay [2], in assay [3], in [4] and in assay [5] was inactive. In addition, the result in assay [6], in [7], in [8] and in assay [9] was inactive.

Regarding `c1ccc2c(c1)-c1cccc3c1c-2cc1ccccc13`, the outcome in assay [10], in assay [1], in assay [3], in assay [4], in assay [5] and in assay [6] was inactive. For the same compound, the result in assay [7], in assay [8] and in assay [9] was inactive. Also, the AC50 in assay [2] is 6.72 µM (active).

`O=C(Cl)C(F)(F)C(F)(F)C(F)(F)C(=O)Cl`: the outcome in [10], in [1], in [2], in [3], in assay [4] and in [5] was inactive. The result in assay [6], in assay [7], in assay [8] and in assay [9] was inactive.

For the compound `O=S(=O)(O)c1ccc(N=Nc2c(O)ccc3cc(S(=O)(=O)O)ccc23)cc1`, the result in [10], in assay [1], in assay [2], in assay [3], in [4] and in assay [5] was inactive. Also, the result in assay [6], in assay [7], in [8] and in assay [9] was inactive.

Consider `CC(=O)c1ccccc1`, for which the result in assay [1], in assay [2], in assay [3], in [4], in [5] and in assay [6] was inactive. Also, the outcome in [7], in assay [8] and in [9] was inactive.

With `c1ccc2ncccc2c1`, the outcome in [1], in assay [2], in assay [3], in [4], in assay [5] and in [6] was inactive. Moreover, the outcome in [7], in assay [8] and in assay [9] was inactive.

`NC(N)=O`: the result in [1], in assay [2], in [3], in assay [4], in [5] and in assay [6] was inactive. Further, the outcome in [7], in [8] and in assay [9] was inactive.

For the compound `c1ccc(C(O[C@@H]2CCCN(CCc3ccc4c(c3)OCO4)C2)c2ccccc2)cc1`, the result in assay [10], in assay [1], in assay [2], in assay [5], in [6] and in assay [7] was inactive. For the same compound, the outcome in [8] was inactive. Also, the AC50 in assay [3] is 8.8 µM (active); in [4], 20 µM (active); in assay [9], 3.97 µM (active).

`OCc1ccccc1`: the result in [10], in assay [1], in [2], in assay [3], in assay [4] and in assay [5] was inactive. The outcome in assay [6], in [7], in assay [8] and in assay [9] was inactive.

Take `NNC(=O)c1ccncc1`: the outcome in [10], in [1], in [3], in assay [4], in [5] and in assay [6] was inactive. Besides, the outcome in [7], in [8] and in assay [9] was inactive.

For `CC(C)c1nnc2ccc(-c3ocnc3-c3cc(F)ccc3F)cn12`, the result in [1], in [4], in [5], in assay [6], in [7] and in [8] was inactive. In addition, the outcome in assay [9] was inactive. Moreover, the concentration at half-maximal activity (AC50) was 0.385 µM (active) in assay [2] and 0.148 µM (active) in assay [3].

Take `Cc1ncc([C@@H](CCCCCCc2ccc3c(n2)NCCC3)CC(=O)O)cn1`: the outcome in assay [1], in [2], in assay [3], in [4], in assay [5] and in assay [6] was inactive. The outcome in assay [7], in assay [8] and in [9] was inactive.

With `COS(C)(=O)=O`, the outcome in assay [1], in assay [2], in assay [3], in assay [4], in assay [5] and in assay [6] was inactive. Moreover, the result in [7], in assay [8] and in [9] was inactive.

On to `NC(=O)N(O)[C@@H]1COc2cc(OCc3ccccc3)ccc21`, for which the result in assay [1], in assay [2], in assay [3], in [4], in assay [5] and in assay [6] was inactive. Moreover, the outcome in assay [7], in assay [8] and in assay [9] was inactive.

Regarding `CCN(CC)C(=S)SSC(=S)N(CC)CC`, the half-maximal activity concentration (AC50) is 3.27 µM (active) in assay [2]; 1.56 µM (active) in [3]; 3.95 µM (active) in assay [4]; 13.5 µM (active) in [5]; 9.46 µM (active) in assay [6]; 9.96 µM (active) in assay [7]. For the same compound, the AC50 in [8] was 13.4 µM (active); in assay [9] it was 12.4 µM (active).

For the compound `NC(=O)N1c2ccccc2C=Cc2ccccc21`, the result in assay [1], in [2], in assay [3], in assay [4], in [5] and in assay [6] was inactive. Besides, the result in assay [7], in assay [8] and in assay [9] was inactive.
